From PubChem BioAssay AID2590 (National Center for Advancing Translational Sciences (NCATS), 2010) come the findings set out here.

Several values for one entry are separate records, joined by “and”; a condition that tells them apart may be missing. Equal entries are not always repeated. Inconclusive results are not listed. Activity calls are given as the source filed them. Calls follow the shape of the dose curve; as a rule, active = well fitted curve in the direction sought with a large enough effect; inconclusive = small, poorly fitted or top-dose-only effect, or another doubt; inactive = no such curve, though single readings can be large or run the other way.
Potency is read from the fitted curve at half-maximal effect.

Sequence of Lysosomal acid glucosylceramidase (Homo sapiens) (P04062 whole entry N409S): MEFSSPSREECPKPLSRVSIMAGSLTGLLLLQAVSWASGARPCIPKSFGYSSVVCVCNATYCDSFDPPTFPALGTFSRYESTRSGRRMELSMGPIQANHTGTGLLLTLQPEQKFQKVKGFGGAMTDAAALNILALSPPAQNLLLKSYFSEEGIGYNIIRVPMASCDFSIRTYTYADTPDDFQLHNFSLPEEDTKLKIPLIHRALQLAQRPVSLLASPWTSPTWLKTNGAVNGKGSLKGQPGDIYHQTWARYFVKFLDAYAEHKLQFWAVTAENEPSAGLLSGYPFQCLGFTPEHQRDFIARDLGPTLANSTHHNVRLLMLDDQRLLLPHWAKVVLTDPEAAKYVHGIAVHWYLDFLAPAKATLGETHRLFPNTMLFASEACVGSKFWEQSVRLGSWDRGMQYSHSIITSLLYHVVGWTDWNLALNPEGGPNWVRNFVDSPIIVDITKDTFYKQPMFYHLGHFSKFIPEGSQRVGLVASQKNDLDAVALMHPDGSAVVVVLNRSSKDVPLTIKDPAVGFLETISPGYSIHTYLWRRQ

This assay has as its target Lysosomal acid glucosylceramidase (Homo sapiens) (UniProt P04062). The assay is described as follows: qHTS Assay for Inhibitors and Activators of N370S glucocerebrosidase as a Potential Chaperone Treatment of Gaucher Disease: Primary Screen Confirmation.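 As to Potency: enzyme source is Gaucher patient spleen homogenate not purified recombinant protein.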 As to conditions: N370S glucocerebrosidase enzyme activity, fluorogenic substrate; series mostly up to 54 µM. The gist of the method: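 Patient-spleen homogenate carrying N370S GC (27 ug) in pH 5.0 citrate buffer with 0.01% Tween-20, 1 mM 4-methylumbelliferyl-beta-glucoside, 40 min at 37C; fluorescence 365/440 nm after NaOH/glycine stop; AC50 from Hill fits.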
(In general: Quantitative high-throughput screening tests each substance at several concentrations.)
Consider `Cc1cccn2c(=O)c3cc(C(=O)NCCc4ccccc4)sc3nc12`, for which the Potency result is “inactive”.
As for `Cc1ccc(-c2nc(N3CCN(S(=O)(=O)c4ccc(F)cc4)CC3)c3ccc(Cl)cc3n2)cc1`, the entry is “inactive”; as for `CC(C)C(C)NC(=O)CSc1nc2scc(-c3ccco3)c2c(=O)n1-c1ccccc1` (centres undefined), “inactive”; as for `CC(C)(C)C(=O)OCCNc1nc(-c2cccs2)nc2ccccc12`, 1.46 µM (active).
Consider `O=S(=O)(/C=C/c1ccccc1)N1CCN(c2nc(-c3ccccc3)nc3ccccc23)CC1`, for which the Potency was 11.6 µM (active).
Take `O=S(=O)(c1ccc(Br)cc1)N1CCN(c2nc(-c3cccs3)nc3ccccc23)CC1`: the Potency was 1.3 µM (active).
Regarding `O=C(NCCCc1cnc[nH]1)NCCCN(Cc1ccc(Cl)c(Cl)c1)c1ccc(Br)cn1`, the Potency was 1.03 µM (active).
On to `NCCCN(Cc1ccc(Cl)c(Cl)c1)c1ccc(Br)cn1`, for which the Potency is 18.3 µM (active).
For `Cc1cc(Cl)nc(NC(=O)Nc2cccc(Cl)c2)n1`, the Potency result is “inactive”.
With `N#Cc1ccccc1S(=O)(=O)N1CCN(c2nc(-c3cccs3)nc3ccccc23)CC1`, the Potency was 2.25 µM (active) and 1.13 µM (active).
As for `Cc1cc(C)cc(N(CC(=O)Nc2ccc(C(F)(F)F)cc2)S(=O)(=O)c2c(C)[nH]c(=O)[nH]c2=O)c1`, the Potency was 2.59 µM (active).
Turning to `S=C(NCCCc1cnc[nH]1)NCCCN(Cc1ccc(Cl)cc1)c1ccc(Br)cn1`, the Potency is 1.16 µM (active).
With `O=S(=O)(c1ccc2c(c1)OCCO2)N1CCN(c2nc(-c3cccs3)nc3ccccc23)CC1`, the Potency was 410 nM (active) and 450 nM (active).
As for `O=S(=O)(c1ccc(Cl)cc1)N1CCN(c2nc(-c3ccccc3)nc3ccccc23)CC1`, the figure is 5.8 µM (active); as for `Cc1cc2[nH]c(=O)c(=O)[nH]c2cc1S(=O)(=O)N1CCN(c2cccc(C(F)(F)F)c2)CC1`, 5.17 µM (active).
Turning to `CN(CCCN(Cc1ccc(Cl)cc1)c1ccc(Br)cn1)C(=S)NCCCc1cnc[nH]1`, the Potency was 2.53 µM (active).
Turning to `COc1ccc(CN(CCCN)c2ccc(Br)cn2)cc1`, the Potency entry was “inactive”.
Consider `CC(=O)Nc1ccc(NC(=O)COc2ccccc2C(=O)Nc2cccc(Cl)c2Cl)cc1`, for which the Potency result is “inactive”.
As for `O=S(=O)(c1ccccc1)N1CCN(c2nccc(-c3cccs3)n2)CC1`, the entry is “inactive”; as for `Cc1nc2nc(-c3ccc(F)cc3)cn2nc1C`, “inactive”.
As to `Cc1ccc(S(=O)(=O)N2CCN(c3nc(-c4ccc(CN5CCNCC5)s4)nc4ccccc34)CC2)cc1`, the Potency is 12.7 µM (active).
`Cc1ccc(S(=O)(=O)N2CCC(c3nc(-c4cccs4)nc4ccccc34)CC2)cc1`: the Potency entry is “inactive”.
As for `O=C(Nc1ccccc1)Nc1ccccc1`, the Potency entry is “inactive”.
As for `CCCCN(CCCNC(=S)NCCCc1cnc[nH]1)c1ccc(Br)cn1`, the Potency is 8.18 µM (active).
For the compound `O=S(=O)(c1ccccc1)N1CCN(c2nc(-c3cccs3)nc3ccccc23)CC1`, the Potency was 1.46 µM (active) and 919 nM (active).
As for `O=C(/C=C/c1ccc(O)cc1)c1ccc(O)cc1O`, the figure is 11.2 µM (active); as for `O=S(=O)(c1ccc2ccccc2c1)N1CCN(c2nc(-c3cccs3)nc3ccccc23)CC1`, 0.326 µM (active).
Turning to `Cc1ccc(S(=O)(=O)N2CCN(c3nc(-c4cccnc4)nc4ccccc34)CC2)cc1`, the Potency was 16.3 µM (active).
Consider `Cc1ccc(S(=O)(=O)N2CCN(c3nc(-c4cscn4)nc4ccccc34)CC2)cc1`, for which the Potency was 4.11 µM (active).
